# Measured values reported in the supplement of paper PMC12645437, “Orthogonal IMiD-Degron Pairs Induce Selective Protein Degradation in Cells” (ACS Chemical Biology, 2025).
# Over roughly 8,300 sequences, “log2 fold change of degron read counts, EGFP-low vs EGFP+ sorted cells (limma voom), compound-induced degradation” has its median near -1.1; the highest 2% begin near 3.2. The full list was thinned out, with the highest values kept by preference.
# T1: CRBN, Q96SW2
# T1 chain: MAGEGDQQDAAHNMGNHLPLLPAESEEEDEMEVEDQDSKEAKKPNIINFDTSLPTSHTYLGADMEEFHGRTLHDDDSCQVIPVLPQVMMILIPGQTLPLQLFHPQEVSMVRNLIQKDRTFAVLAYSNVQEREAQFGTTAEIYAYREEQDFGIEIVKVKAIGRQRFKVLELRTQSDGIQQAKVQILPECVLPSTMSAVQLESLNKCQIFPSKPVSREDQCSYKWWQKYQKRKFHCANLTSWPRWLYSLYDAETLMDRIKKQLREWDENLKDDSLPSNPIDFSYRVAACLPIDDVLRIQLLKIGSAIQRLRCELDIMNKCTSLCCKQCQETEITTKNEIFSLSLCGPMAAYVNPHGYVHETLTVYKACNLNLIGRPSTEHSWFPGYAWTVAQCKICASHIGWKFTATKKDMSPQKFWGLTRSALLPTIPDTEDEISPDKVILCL
# B1: 46F_47Q_49N_50Q_52G_53H_54E_55F_67L_, Q9UKT9 (peptide)
# chain: FQCNQCGHEFTQKGNLLRHIKL
# B2: 46L_47C_49N_50Q_52G_53F_54W_55C_67L_, Q9UKT9 (peptide)
# chain: LCCNQCGFWCTQKGNLLRHIKL
# B3: 46F_47Q_49D_50V_52G_53A_54A_55F_67L_, Q9UKT9 (peptide)
# chain: FQCDVCGAAFTQKGNLLRHIKL
# B4: 46F_47M_49E_50Q_52G_53A_54T_55F_67L_, Q9UKT9 (peptide)
# chain: FMCEQCGATFTQKGNLLRHIKL
# B5: 46F_47L_49P_50I_52G_53H_54C_55F_67L_, Q9UKT9 (peptide)
# chain: FLCPICGHCFTQKGNLLRHIKL
# B6: 46F_47E_49P_50I_52G_53R_54G_55F_67L_, Q9UKT9 (peptide)
# chain: FECPICGRGFTQKGNLLRHIKL
# B7: 46F_47Y_49E_50I_52G_53A_54A_55F_67L_, Q9UKT9 (peptide)
# chain: FYCEICGAAFTQKGNLLRHIKL
# B8: 46F_47Q_49E_50I_52G_53A_54A_55F_67L_, Q9UKT9 (peptide)
# chain: FQCEICGAAFTQKGNLLRHIKL
# B9: 46F_47I_49E_50I_52G_53A_54A_55F_67L_, Q9UKT9 (peptide)
# chain: FICEICGAAFTQKGNLLRHIKL
# B10: 46F_47V_49E_50I_52G_53A_54A_55F_67L_, Q9UKT9 (peptide)
# chain: FVCEICGAAFTQKGNLLRHIKL
# Target: T1, CRBN, Q96SW2
# Assay: log2 fold change of degron read counts, EGFP-low vs EGFP+ sorted cells (limma voom), compound-induced degradation; higher = more compound-induced degradation of the degron-EGFP fusion; degrons are variants of IKZF1/3 zinc finger 2; compound dose not given here
# Conditions: Jurkat, 18 h
# [1] = compound: compound 19 (5-tert-butyl-thalidomide)
# [2] = compound: compound 22 (5-morpholino-thalidomide)
# [3] = compound: compound 33 (diphenyl IMiD analogue)
# 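Also: pooled lentiviral library of zinc finger degron-EGFP fusions in mCherry-positive Jurkat cells, FACS-sorted after compound exposure, with degron abundance counted by next-generation sequencing.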
Sequence,log2 fold change of degron read counts [1],log2 fold change of degron read counts [2],log2 fold change of degron read counts [3],log2 fold change of degron read counts (compound: thalidomide)
B1,-3.09,-3.12,-3.48,-3.28
B2,-0.952,-1.34,-1.18,-1.07
B3,0.909,1.9,0.606,2.84
B4,-2.84,-2.15,0.0969,-1.3
B5,-2.45,-2.17,-1.87,-1.49
B6,-1.82,-2.41,-0.354,0.562
B7,3.59,3.59,2.92,1.64
B8,2.89,2.79,2.34,3.64
B9,0.759,2.95,2.44,3.09
B10,1.93,2.89,2.35,3.15
